We go through 15 molecules from PubChem BioAssay (NCATS).

SMILES strings stand for the structures. “And” between values parts separate entries of the source, which are not always exact repeats. Equal values may be shown once. Records with an inconclusive call do not appear. Where a structure was tested more than once in an assay, its records may differ in their call. The source made the active and inactive calls. Unless noted, calls follow the shape of the dose curve; as a rule, active = well fitted curve in the direction sought with a large enough effect; inconclusive = small, poorly fitted or top-dose-only effect, or another doubt; inactive = no such curve, though single readings can be large; an effect the other way counts as inactive or inconclusive.

Test system in the first experiment: not listed separately
Put plainly: qHTS assay to identify small molecules that stimulate interleukin-8 (IL-8) secretion (AID 651758; active = well fitted activation curve with a large enough effect in the signal ratio; the % refers to the signal ratio; also: potency is read from the fitted curve at half-maximal effect; as to activation: 0% is about no effect). As to conditions: HTRF ratio (665/615); series mostly up to 92.2 µM. The essentials: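 Quantitative HTS in THP-1 monocytic cells at 2000 cells per well, with 16 hrs compound incubation at 37 C. IL-8 in the medium was then quantified by HTRF immunoassay, read after 1-3 hrs at room temperature.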
With `CCNc1nc(Cl)nc(NC(C)C)n1`, the Potency result was “inactive”.
As to `CCOCN(C(=O)CCl)c1c(C)cccc1CC`, the Potency entry was “inactive”.
Turning to `ClC(Cl)=C(c1ccc(Cl)cc1)c1ccc(Cl)cc1`, the Potency entry is “inactive”.
On the same count and under the same terms, in the case of `ClC1=C(Cl)C2(Cl)C3C4C=CC(C4)C3C1(Cl)C2(Cl)Cl` (centres undefined) it was 42.2 µM (active); in that of `O=S1OCC2C(CO1)C1(Cl)C(Cl)=C(Cl)C2(Cl)C1(Cl)Cl` (centres undefined), 66.8 µM (active).
In the case of `ClC1=C(Cl)C2(Cl)C3C(Cl)C=CC3C1(Cl)C2(Cl)Cl` (centres undefined), the Potency is 26.6 µM (active).
Consider `CNC(=O)O/N=C/C(C)(C)SC`, for which the Potency entry was “inactive”.

Test system in another experiment: not listed separately
Put plainly: qHTS assay for environmental chemicals that activate the Aryl hydrocarbon Receptor (AhR) signaling pathway (AID 651777). Also: nearly all actives have a fitted effect of over 15% in size. Also: potency is read from the fitted curve at half-maximal effect. As to activation: % of control where 0% means no effect. As to conditions: 1A2-DRE human hepatoma cells, luciferase, 24 h; activation: hits give high values. The gist of the method: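 Human hepatoma 1A2-DRE cells stably carrying a DRE/CYP1A2 promoter–luciferase reporter, 1,200 cells/well, exposed to compound 24 hr at 37 C. Luciferase read by One-Glo luminescence after 30 min at room temperature; increased signal marks AhR activation.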
Background: Quantitative high-throughput screening tests each substance at several concentrations.
As to `CCNc1nc(Cl)nc(NC(C)C)n1`, the activation is -0.785% (inactive) and 0.245% (inactive).
Regarding `ClC1=C(Cl)C2(Cl)C3C4CC(C5OC45)C3C1(Cl)C2(Cl)Cl` (centres undefined), the activation was -0.344% (inactive).
For the molecule `CCOCN(C(=O)CCl)c1c(C)cccc1CC`, the activation is -0.995% (inactive) and 0.961% (inactive).
As to `ClC(Cl)=C(c1ccc(Cl)cc1)c1ccc(Cl)cc1`, the activation is 0.0823% (inactive) and 0.597% (inactive) and 0.112% (inactive).
On to `ClC1=C(Cl)C2(Cl)C3C4C=CC(C4)C3C1(Cl)C2(Cl)Cl` (centres undefined), for which the activation was 0.192% (inactive).
For `COC(=O)NC(=S)Nc1ccccc1NC(=S)NC(=O)OC`, the activation was 11.9% (inactive) and 4.33% (inactive).
`COP(=S)(OC)Oc1ccc([N+](=O)[O-])cc1`: the activation was 0.87% (inactive) and 0.313% (inactive).
In the case of `O=S1OCC2C(CO1)C1(Cl)C(Cl)=C(Cl)C2(Cl)C1(Cl)Cl` (centres undefined), the activation was -0.06% (inactive).
The same measure, in the same setting: in the case of `C=CCc1ccc(OC)cc1` it was 0.798% (inactive).
Turning to `ClC1=C(Cl)C2(Cl)C3C(Cl)C=CC3C1(Cl)C2(Cl)Cl` (centres undefined), the activation is -0.719% (inactive).
For `CNC(=O)O/N=C/C(C)(C)SC`, the activation was -0.995% (inactive) and 0.0962% (inactive); the Potency was 39.8 µM (active).
As for `c1ccc(N=Nc2ccccc2)cc1`, the activation is -0.472% (inactive) and 1.23% (inactive).
Same read-out and setting: in the case of `CCc1cccc(CC)c1N(COC)C(=O)CCl` it was -1.54% (inactive) and -2.21% (inactive).

The target of a further experiment is Peroxisome proliferator-activated receptor alpha (Homo sapiens) (UniProt Q07869). Put plainly: qHTS assay for small molecule agonists of the peroxisome proliferator-activated receptor alpha (PPARalpha) signaling pathway (AID 651778). Also: % of control where 0% means no effect. The conditions noted are these: PathHunter PPARalpha complementation, chemiluminescence, 6 h; hits give high values. The essentials: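 Cells plated at 2,000/well and held overnight at 37 C, 5% CO2, then compound added by pin tool for 6 hr; after PathHunter detection reagent and 60 min at room temperature, chemiluminescence from enzyme complementation was read.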
Peroxisome proliferator-activated receptor alpha (Homo sapiens), sequence (Q07869 whole entry, looked up): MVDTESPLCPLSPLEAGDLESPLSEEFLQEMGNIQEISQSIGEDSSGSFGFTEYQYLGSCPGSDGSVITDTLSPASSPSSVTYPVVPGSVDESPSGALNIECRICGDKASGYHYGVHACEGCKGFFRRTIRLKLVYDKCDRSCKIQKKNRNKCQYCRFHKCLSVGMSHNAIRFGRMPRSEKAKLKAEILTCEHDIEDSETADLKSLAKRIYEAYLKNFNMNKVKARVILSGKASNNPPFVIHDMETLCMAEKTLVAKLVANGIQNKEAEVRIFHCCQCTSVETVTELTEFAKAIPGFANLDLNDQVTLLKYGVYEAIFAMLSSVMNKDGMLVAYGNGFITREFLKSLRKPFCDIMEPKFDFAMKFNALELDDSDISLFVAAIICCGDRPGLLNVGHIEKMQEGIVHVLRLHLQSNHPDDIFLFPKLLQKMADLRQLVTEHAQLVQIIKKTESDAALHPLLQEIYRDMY
Consider `CCNc1nc(Cl)nc(NC(C)C)n1`, for which the max response was 3.27% (inactive) and 0.807% (inactive).
On the same count and under the same terms, in the case of `ClC1=C(Cl)C2(Cl)C3C4CC(C5OC45)C3C1(Cl)C2(Cl)Cl` (centres undefined) it was 9.76% (inactive).
Turning to `CCOCN(C(=O)CCl)c1c(C)cccc1CC`, the max response is -0.344% (inactive) and -1.51% (inactive).
Consider `ClC(Cl)=C(c1ccc(Cl)cc1)c1ccc(Cl)cc1`, for which the max response was 21.8% (inactive) and 11.7% (inactive) and 4.05% (inactive).
Same read-out and setting: in the case of `O=C(O)COc1ccc(Cl)cc1Cl` it was 0.368% (inactive) [middle of 4 runs]; in that of `COC(=O)NC(=S)Nc1ccccc1NC(=S)NC(=O)OC`, -4.83% (inactive) and -0.925% (inactive); in that of `C/C=C/c1ccc2c(c1)OCO2`, -6.18% (inactive).
`COP(=S)(OC)Oc1ccc([N+](=O)[O-])cc1`: the max response was -2.98% (inactive) and -2.34% (inactive).
As for `C=CCc1ccc(OC)cc1`, the max response was 0.294% (inactive).
The same measure, in the same setting: in the case of `ClC1=C(Cl)C2(Cl)C3C(Cl)C=CC3C1(Cl)C2(Cl)Cl` (centres undefined) it was 4.41% (inactive).
`CNC(=O)O/N=C/C(C)(C)SC`: the max response was 4.62% (inactive) and -1.35% (inactive) and -3.37% (inactive).
`c1ccc(N=Nc2ccccc2)cc1`: the max response is -0.415% (inactive) and -1.69% (inactive).
For `CCc1cccc(CC)c1N(COC)C(=O)CCl`, the max response is -2.24% (inactive) and -0.952% (inactive).

The target of another experiment is Nuclear receptor ROR-gamma (Homo sapiens) (UniProt P51449). Put plainly: qHTS assay for small molecule antagonists of the retinoid-related orphan receptor gamma (ROR-gamma) signaling pathway (AID 651802). Also: nearly all actives have a fitted effect of over 60% in size. Also: potency is read from the fitted curve at half-maximal effect. The conditions noted are these: ROR-gamma antagonist cell reporter assay; series mostly up to 92.2 µM. The gist of the method: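 Luciferase read-out: ONE-Glo luminescence after 30 min at room temperature, following 16hr doxycycline induction at 37C, 5% CO2 of CHO cells with TET-inducible ROR and RORE-LUC reporter; decreased luminescence = reduced reporter activity.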
Nuclear receptor ROR-gamma (Homo sapiens), sequence (P51449 whole entry, looked up): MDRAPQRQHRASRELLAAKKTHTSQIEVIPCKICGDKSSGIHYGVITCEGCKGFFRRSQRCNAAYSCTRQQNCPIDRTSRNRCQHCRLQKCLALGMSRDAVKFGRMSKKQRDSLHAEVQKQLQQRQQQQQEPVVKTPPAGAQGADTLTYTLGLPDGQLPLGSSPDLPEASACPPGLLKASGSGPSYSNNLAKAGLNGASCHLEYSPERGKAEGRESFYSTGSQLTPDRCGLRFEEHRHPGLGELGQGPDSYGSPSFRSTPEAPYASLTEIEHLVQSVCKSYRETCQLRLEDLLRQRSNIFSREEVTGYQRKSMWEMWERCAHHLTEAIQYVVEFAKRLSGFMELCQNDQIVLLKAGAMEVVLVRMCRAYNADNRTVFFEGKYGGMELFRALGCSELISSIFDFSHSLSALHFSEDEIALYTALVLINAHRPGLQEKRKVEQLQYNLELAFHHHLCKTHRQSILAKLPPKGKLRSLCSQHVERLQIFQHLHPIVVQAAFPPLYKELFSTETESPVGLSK
With `CCNc1nc(Cl)nc(NC(C)C)n1`, the Potency entry is “inactive”.
As for `ClC1=C(Cl)C2(Cl)C3C4CC(C5OC45)C3C1(Cl)C2(Cl)Cl` (centres undefined), the Potency is 13.3 µM (active).
`CCOCN(C(=O)CCl)c1c(C)cccc1CC`: the Potency entry was “inactive”.
As for `ClC(Cl)=C(c1ccc(Cl)cc1)c1ccc(Cl)cc1`, the Potency is 37.6 µM (active) and 33.5 µM (active).
`ClC1=C(Cl)C2(Cl)C3C4C=CC(C4)C3C1(Cl)C2(Cl)Cl` (centres undefined): the Potency was 23.7 µM (active).
For the molecule `COC(=O)NC(=S)Nc1ccccc1NC(=S)NC(=O)OC`, the Potency entry was “inactive”.
As to `C/C=C/c1ccc2c(c1)OCO2`, the Potency entry is “inactive”.
Take `COP(=S)(OC)Oc1ccc([N+](=O)[O-])cc1`: the Potency entry was “inactive”.
Turning to `O=S1OCC2C(CO1)C1(Cl)C(Cl)=C(Cl)C2(Cl)C1(Cl)Cl` (centres undefined), the Potency was 21.1 µM (active).
On to `C=CCc1ccc(OC)cc1`, for which the Potency result is “inactive”.
Still for that read-out and setting: in the case of `CNC(=O)O/N=C/C(C)(C)SC` it was “inactive”; in that of `c1ccc(N=Nc2ccccc2)cc1`, “inactive”.

Test system in another experiment: not listed separately
Put plainly: qHTS assay for small molecule agonists of the antioxidant response element (ARE) signaling pathway measured by Nrf2-dependant transcriptional activity (AID 720636; active = well fitted curve in the direction sought with a large enough effect in the repeat runs; an effect the other way counts as inactive or inconclusive; also: % of control where 0% means no effect). The conditions noted are these: ARE-luc HepG2, Nrf2 luciferase reporter, 16 h; series mostly up to 92.4 µM. The essentials: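 ARE-luc HepG2 cells carrying an Nrf2-responsive luciferase reporter, in medium with 1% dialyzed FBS, exposed to compound for 16 hr at 37 C, 5% CO2. Luminescence read 30 min after ONE-Glo addition.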
Consider `CCNc1nc(Cl)nc(NC(C)C)n1`, for which the outcome was inactive.
On to `ClC1=C(Cl)C2(Cl)C3C4CC(C5OC45)C3C1(Cl)C2(Cl)Cl` (centres undefined), for which the molecule was classed as inactive.
For `ClC(Cl)=C(c1ccc(Cl)cc1)c1ccc(Cl)cc1`, the molecule was called inactive.
As for `ClC1=C(Cl)C2(Cl)C3C4C=CC(C4)C3C1(Cl)C2(Cl)Cl` (centres undefined), the molecule was called inactive.
With `O=C(O)COc1ccc(Cl)cc1Cl`, the molecule was classed as inactive.
Take `COC(=O)NC(=S)Nc1ccccc1NC(=S)NC(=O)OC`: the outcome was inactive.
Still for that read-out and setting: in the case of `C/C=C/c1ccc2c(c1)OCO2` it was “inactive”; in that of `COP(=S)(OC)Oc1ccc([N+](=O)[O-])cc1`, “inactive”.
For the molecule `O=S1OCC2C(CO1)C1(Cl)C(Cl)=C(Cl)C2(Cl)C1(Cl)Cl` (centres undefined), the call was inactive.
As for `C=CCc1ccc(OC)cc1`, the result was inactive.
Consider `ClC1=C(Cl)C2(Cl)C3C(Cl)C=CC3C1(Cl)C2(Cl)Cl` (centres undefined), for which the outcome was inactive.
On the same count and under the same terms, in the case of `CNC(=O)O/N=C/C(C)(C)SC` it was “inactive”; in that of `c1ccc(N=Nc2ccccc2)cc1`, “inactive”.
